According to PubChem BioAssay (Tox21):
“And” between values parts separate entries of the source, which are not always exact repeats. Identical values can stand only once. Inconclusive results are not listed. Some structures have more than one record in an assay (separate samples or runs), and their calls can disagree. The source made the active and inactive calls. Unless noted, calls follow the shape of the full dose curve.

Legend:
[1] = Nuclear factor erythroid 2-related factor 2/antioxidant responsive element (Nrf2/ARE) small molecule agonists: qHTS cell viability counter screen in human keratinocytes (AID 1919968; active = well fitted curve in the direction sought with a large enough effect in the repeat runs; an effect the other way counts as inactive or inconclusive; also: nearly all actives have a fitted effect of over 55% in size; also: potency is read from the fitted curve at half-maximal effect)
Outline: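 After a 5 h attachment period, ARE-reporter keratinocytes were dosed with compounds in DMSO and then cultured 23 h at 37 C. Cell viability came from CellTiter-Fluor signal read after a further 1 h.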

[2] = target: Gonadotropin-releasing hormone receptor (Homo sapiens) (UniProt P30968); assay: Human gonadotropin-releasing hormone receptor (GnRHR) small molecule agonists, calcium flux assay in GnRHR-HEK293 cells (AID 1920063); also: nearly all actives have a fitted effect of over 35% in size; also: potency is read from the fitted curve at half-maximal effect
Gonadotropin-releasing hormone receptor (Homo sapiens), sequence (P30968 whole entry, looked up): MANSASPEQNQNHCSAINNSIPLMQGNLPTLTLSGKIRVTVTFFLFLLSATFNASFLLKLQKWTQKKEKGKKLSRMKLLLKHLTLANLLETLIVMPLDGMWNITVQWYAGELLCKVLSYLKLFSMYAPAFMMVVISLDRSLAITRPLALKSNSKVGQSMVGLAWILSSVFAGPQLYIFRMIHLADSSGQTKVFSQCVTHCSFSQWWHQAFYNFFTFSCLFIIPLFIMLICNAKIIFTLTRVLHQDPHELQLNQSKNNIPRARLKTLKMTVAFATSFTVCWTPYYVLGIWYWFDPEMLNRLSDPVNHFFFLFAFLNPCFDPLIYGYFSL
Outline: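 We seeded human GnRHR-expressing HEK293 cells for 18 hours, loaded them with calcium dye for an hour at 37 C, added test compounds, and recorded fluorescence intensity kinetically for three minutes.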

[3] = target: KiSS-1 receptor (Homo sapiens) (UniProt Q969F8); assay: Human kisspeptin (KISS1R) small molecule agonists, calcium flux assay in KISS1R-HEK293 cells (AID 1920064; active = well fitted curve in the direction sought with a large enough effect in the repeat runs; an effect the other way counts as inactive or inconclusive)
KiSS-1 receptor (Homo sapiens), sequence (Q969F8 whole entry, looked up): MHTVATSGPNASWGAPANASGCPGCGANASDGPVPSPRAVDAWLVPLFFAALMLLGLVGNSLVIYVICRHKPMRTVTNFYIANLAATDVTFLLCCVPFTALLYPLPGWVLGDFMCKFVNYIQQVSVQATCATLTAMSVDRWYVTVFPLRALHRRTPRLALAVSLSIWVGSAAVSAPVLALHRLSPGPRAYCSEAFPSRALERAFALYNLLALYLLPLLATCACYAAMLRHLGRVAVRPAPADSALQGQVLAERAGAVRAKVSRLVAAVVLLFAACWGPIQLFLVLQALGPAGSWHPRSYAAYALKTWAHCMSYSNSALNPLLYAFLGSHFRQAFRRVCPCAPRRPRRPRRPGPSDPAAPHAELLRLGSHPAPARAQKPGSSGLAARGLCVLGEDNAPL
Outline: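 Kinetic calcium assay, 1 s sampling over 3 min at Ex/Em 480/540, in HEK293 cells engineered with human KISS1R; compounds delivered in DMSO after 1 h dye loading.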

[4] = G protein-coupled receptor (GPCR) small molecule agonists, calcium flux assay: HEK293 wild type cell line counter screen (AID 1920065)
Outline: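 Calcium-sensitive dye, loaded 1 h at 37 C into cells cultured 18 h, reports compound-evoked calcium release as fluorescence (Ex/Em 480/540), measured over 3 min. Agonist mode; 15-point titrations, triplicate.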

[5] = p53 small molecule agonists, cell-based qHTS assay with human liver microsomes (AID 1963577)
Outline: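 Cells carrying a p53-responsive bla reporter were rested 5 h (37 C, 5% CO2) before compound transfer. Human liver microsomes plus NADPH, 0.5 mg/mL final apiece, supplied metabolism during the 16 h 37 C exposure.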

[6] = p53 small molecule agonists, cell-based qHTS assay with rat liver microsomes (AID 1963578)
Outline: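 Fluorescence from a beta-lactamase reporter under a p53 response element was measured after cells had been incubated 16 h at 37 C with test compound and rat liver microsomes plus NADPH (0.5 mg/mL final each).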

[7] = p53 small molecule agonists, cell-based qHTS assay with human liver microsomes: qHTS cell viability counter screen (AID 1963579); also: nearly all actives have a fitted effect of over 45% in size; also: potency is read from the fitted curve at half-maximal effect
Outline: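 Seed p53RE-bla cells at 4,000 per well; incubate 5 h at 37 C; add compound, human liver microsomes and NADPH; incubate 16 h at 37 C; add CellTiter-Glo; after 30 min at room temperature, read luminescence.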

[8] = p53 small molecule agonists, cell-based qHTS assay with rat liver microsomes: qHTS cell viability counter screen (AID 1963580); also: nearly all actives have a fitted effect of over 45% in size
Outline: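 HCT-116 p53RE-bla, 4,000 cells/well, 5 h pre-incubation; cpd + rat liver microsomes 0.5 mg/mL + NADPH 0.5 mg/mL (final); 16 h, 37 C; CellTiter-Glo, 30 min RT; luminescence.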

[9] = p53 small molecule agonists, cell-based qHTS assay: qHTS cell viability counter screen (AID 1963581); also: nearly all actives have a fitted effect of over 45% in size; also: potency is read from the fitted curve at half-maximal effect
Outline: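 Following 5 h attachment, HCT-116 p53RE-bla cells took up compound for 16 h at 37 C; the reporter was read with B/G FRET substrate (2 h RT), and viability then via CellTiter-Glo ATP luminescence.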

[10] = p53 small molecule agonists, cell-based qHTS assay (AID 1963582; active = well fitted activation curve with a large enough effect in the signal ratio in the repeat runs, not every such curve was filed as active; the % refers to the signal ratio)
Outline: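 In this cell-based concentration-response screen, a p53 response element drives beta-lactamase; cells received DMSO-borne compounds after 5 h culture and were incubated a further 16 h before FRET substrate development.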

[11] = target: 5-hydroxytryptamine receptor 2A (Homo sapiens) (UniProt P28223); assay: 5-hydroxytryptamine receptor 2A (HTR2A) small molecule antagonists, cell-based qHTS assay (AID 1963586); also: nearly all actives have a fitted effect of over 45% in size; also: potency is read from the fitted curve at half-maximal effect
5-hydroxytryptamine receptor 2A (Homo sapiens), sequence (P28223 whole entry, looked up): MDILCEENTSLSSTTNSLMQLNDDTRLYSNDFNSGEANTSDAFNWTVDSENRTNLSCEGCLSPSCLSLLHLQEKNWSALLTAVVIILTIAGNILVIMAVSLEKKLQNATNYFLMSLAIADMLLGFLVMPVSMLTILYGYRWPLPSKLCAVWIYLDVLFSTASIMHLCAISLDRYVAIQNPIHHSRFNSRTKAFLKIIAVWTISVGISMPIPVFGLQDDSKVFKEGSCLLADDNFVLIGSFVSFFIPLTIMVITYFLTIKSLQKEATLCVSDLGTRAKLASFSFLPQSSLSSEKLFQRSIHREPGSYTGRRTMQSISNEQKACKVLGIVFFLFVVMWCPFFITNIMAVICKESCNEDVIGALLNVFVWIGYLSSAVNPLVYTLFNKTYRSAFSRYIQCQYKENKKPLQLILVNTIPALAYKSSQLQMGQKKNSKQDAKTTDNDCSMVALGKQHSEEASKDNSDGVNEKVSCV
Outline: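 Antagonist-mode intracellular calcium assay: DOI (4 nM) added after 5 min compound pre-incubation at room temperature to dye-loaded HTR2A-CHO cells. Fluorescence followed for 3 min, sampled every second.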

[12] = target: 5-hydroxytryptamine receptor 2A (Homo sapiens) (UniProt P28223); assay: 5-hydroxytryptamine receptor 2A (HTR2A) small molecule agonists, cell-based qHTS assay (AID 1963587); also: nearly all actives have a fitted effect of over 30% in size
Outline: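 Kinetic calcium-flux fluorescence (2 min, 1 sec intervals) after compound addition in agonist mode. HTR2A-CHO cells were cultured 18 h, then dye-loaded 1 h at 37 C.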

[13] = target: Muscarinic acetylcholine receptor M1 (Homo sapiens) (UniProt P11229); assay: Cholinergic receptor muscarinic 1 (CHRM1) small molecule antagonists, cell-based qHTS assay (AID 1963588); also: nearly all actives have a fitted effect of over 40% in size
Muscarinic acetylcholine receptor M1 (Homo sapiens), sequence (P11229 whole entry, looked up): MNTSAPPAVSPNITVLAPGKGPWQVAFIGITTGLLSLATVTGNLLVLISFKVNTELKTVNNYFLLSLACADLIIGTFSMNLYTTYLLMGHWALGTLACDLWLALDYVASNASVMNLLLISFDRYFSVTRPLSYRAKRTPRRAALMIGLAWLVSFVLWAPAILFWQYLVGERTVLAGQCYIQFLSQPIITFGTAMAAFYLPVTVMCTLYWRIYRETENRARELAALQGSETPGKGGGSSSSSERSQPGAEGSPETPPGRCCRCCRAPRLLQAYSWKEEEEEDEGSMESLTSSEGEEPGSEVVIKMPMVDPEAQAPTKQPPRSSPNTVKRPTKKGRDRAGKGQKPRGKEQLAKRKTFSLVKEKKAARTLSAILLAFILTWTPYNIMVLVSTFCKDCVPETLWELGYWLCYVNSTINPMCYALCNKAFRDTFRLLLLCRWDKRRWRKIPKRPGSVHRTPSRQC
Outline: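 CHRM1-CHO calcium-flux assay, antagonist mode. Cells were seeded 18 h, dye-loaded 1 h at 37 C and given compound for 5 min at RT, then acetylcholine was added at 50nM. FDSS fluorescence was read 3 min; 15 concentrations, three runs.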

[14] = target: Muscarinic acetylcholine receptor M1 (Homo sapiens) (UniProt P11229); assay: Cholinergic receptor muscarinic 1 (CHRM1) small molecule agonists, cell-based qHTS assay (AID 1963589); also: nearly all actives have a fitted effect of over 35% in size
Outline: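 Measures agonist-induced intracellular calcium rise. Stable human CHRM1 CHO line, 1 h dye load at 37 C, compounds from DMSO, kinetic fluorescence read.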

[15] = cAMP Responsive Elements (CRE) small molecule agonists, cell-based qHTS assay (AID 1963590)
Outline: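 A CRE-responsive beta-lactamase reporter in HEK 293T cells was used. Treatment ran 3 h at 37 C; detection used LiveBLAzer B/G FRET substrate for 2 h at room temperature.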

[16] = cAMP Responsive Elements (CRE) small molecule antagonists, cell-based qHTS assay (AID 1963591; active = well fitted inhibition curve with a large enough effect in the signal ratio in the repeat runs, not every such curve was filed as active; the % refers to the signal ratio)
Outline: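 HEK293T cells carrying a CRE-driven beta-lactamase reporter receive compound and NKH477 (0.25 uM final) for 3 h. Fluorescence from LiveBLAzer B/G FRET substrate is read after 2 h at room temperature.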

[17] = target: Beta-2 adrenergic receptor (Homo sapiens) (UniProt P07550); assay: Adrenergic beta2 receptor (ADRB2) small molecule antagonists, cell-based qHTS assay (AID 1963592); also: series mostly up to about 92 µM; nearly all actives have a fitted effect of over 50% in size
Beta-2 adrenergic receptor (Homo sapiens), sequence (P07550 whole entry, looked up): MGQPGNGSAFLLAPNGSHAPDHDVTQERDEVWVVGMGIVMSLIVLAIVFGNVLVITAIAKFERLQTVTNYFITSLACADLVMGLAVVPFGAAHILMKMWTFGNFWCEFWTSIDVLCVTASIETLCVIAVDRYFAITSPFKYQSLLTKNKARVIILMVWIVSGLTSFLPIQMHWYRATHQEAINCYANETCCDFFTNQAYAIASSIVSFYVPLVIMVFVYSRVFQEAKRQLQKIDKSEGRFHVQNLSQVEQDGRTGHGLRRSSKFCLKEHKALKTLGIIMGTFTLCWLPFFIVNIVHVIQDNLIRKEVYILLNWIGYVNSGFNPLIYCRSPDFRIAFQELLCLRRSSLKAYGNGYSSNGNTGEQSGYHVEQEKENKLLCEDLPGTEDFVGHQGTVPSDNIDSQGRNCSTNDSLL
Outline: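 Cells (CHO, stable ADRB2 overexpression) incubated 18-20hr at 37C; compounds added from DMSO; agonist mix (1nM isoproterenol, 100uM IBMX, 25uM Ro-20-1724) added; 0.5hr RT; d2-cAMP and anti-cAMP-cryptate added; 1hr RT; 665/615 nm read.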

[18] = target: Beta-2 adrenergic receptor (Homo sapiens) (UniProt P07550); assay: Adrenergic beta2 receptor (ADRB2) small molecule agonists, cell-based qHTS assay (AID 1963593); also: potency is read from the fitted curve at half-maximal effect;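 as to activation: CHO cells stably overexpressing human ADRB2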
Outline: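 CHO cells stably over-expressing ADRB2 were plated overnight at 37C, then dosed with compounds plus a stimulation mix containing 100uM IBMX and 25uM Ro-20-1724 for 0.5hr at room temperature. cAMP was measured by HTRF competition, 1hr.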

[19] = target: D(2) dopamine receptor (Homo sapiens) (UniProt P14416); assay: Dopamine D2 receptor (DRD2) small molecule agonists, cell-based qHTS assay (AID 1963594); also: nearly all actives have a fitted effect of over 35% in size
D(2) dopamine receptor (Homo sapiens), sequence (P14416 whole entry, looked up): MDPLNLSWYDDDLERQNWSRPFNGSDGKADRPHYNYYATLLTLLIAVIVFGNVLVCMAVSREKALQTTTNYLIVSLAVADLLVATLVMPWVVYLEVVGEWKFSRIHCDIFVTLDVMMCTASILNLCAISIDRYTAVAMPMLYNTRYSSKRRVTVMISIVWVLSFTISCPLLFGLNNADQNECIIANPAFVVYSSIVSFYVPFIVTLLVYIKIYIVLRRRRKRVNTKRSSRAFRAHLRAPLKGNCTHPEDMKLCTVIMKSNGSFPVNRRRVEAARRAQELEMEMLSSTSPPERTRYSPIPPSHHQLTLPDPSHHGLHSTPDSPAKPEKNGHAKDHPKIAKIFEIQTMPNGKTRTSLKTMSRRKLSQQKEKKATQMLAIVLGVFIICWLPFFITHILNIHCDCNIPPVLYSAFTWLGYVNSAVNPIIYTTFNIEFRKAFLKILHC
Outline: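 cAMP accumulation in DRD2-HEK293 cells measured by HTRF after 1 h detection; compounds added 10 min before NKH477 (200nM […]) forskolin-analogue stimulation, 30 min at room temperature, with Ro20-1724 present at 0.1 mM final.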

[20] = target: D(2) dopamine receptor (Homo sapiens) (UniProt P14416); assay: Dopamine D2 receptor (DRD2) small molecule antagonists, cell-based qHTS assay (AID 1963595; active = well fitted inhibition curve with a large enough effect in the signal ratio in the repeat runs, with a control signal flat; the % refers to the signal ratio; also: potency is read from the fitted curve at half-maximal effect)
Outline: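 Readout: HTRF cAMP, cAMP-d2 competing with cellular cAMP for anti-cAMP cryptate, read after 1 h. Cells: DRD2-HEK293. Conditions: 0.1 mM Ro20-1724, 12 nM quinpirole, 200 nM NKH477, 30 min RT.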

Measured: Potency

CCO[Si](C)(C)OCC
not listed: [20]
inactive: all other assays above

FC(F)(F)c1cccc(Cl)c1
not listed: [2] | [3] | [7] | [18]
inactive: all other assays above

Oc1cccc2ccccc12
not listed: [18]
inactive: all other assays above

COC(=O)c1ccc(C)cc1C1=NC(C)(C(C)C)C(=O)N1 (stereo not drawn)
not listed: [18]
inactive: all other assays above

CCC1CCCCC1
inactive: all assays above

CC(C)(C)c1cc(Cc2cc(C(C)(C)C)c(O)c(C(C)(C)C)c2)cc(C(C)(C)C)c1O
not listed: [2] | [3] | [4] | [5] | [6] | [10]
inactive: all other assays above

c1ccc2cnncc2c1
not listed: [18]
inactive: all other assays above

CN1CCOCC1
inactive: all assays above

CN1CCc2cccc3c2[C@H]1Cc1ccc(O)c(O)c1-3
1.51 µM (active) and inactive: [11]
active: [1] 30.9 µM and 22.8 µM
not listed: [10] | [17] | [18] | [19]
inactive: all other assays above

CC(=O)Oc1cccc(O)c1
not listed: [18]
inactive: all other assays above

NC1CCCCC1N (stereo not drawn)
not listed: [18]
inactive: all other assays above

COc1cc(N)c(Cl)cc1C(=O)NC1CCN(Cc2ccccc2)CC1
active: [11] 1.83 µM | [20] 29.8 nM
not listed: [14] | [18]
inactive: all other assays above

O=P(O)(O)O
not listed: [5] | [6] | [10]
inactive: all other assays above

COc1ccc2cc1Oc1cc3c(cc1OC)CC[N+](C)(C)[C@H]3Cc1ccc(cc1)Oc1c(OC)c(OC)cc3c1[C@@H](C2)[N+](C)(C)CC3
not listed: [6]
inactive: all other assays above

C[C@]12CC[C@@H]3c4ccc(O)cc4CC[C@H]3[C@@H]1CCC2=O
inactive: [1] | [2] | [3] | [4] | [7] | [8] | [9] | [16] | [17] | [19] | [20]

Oc1ccc2c(c1)OC[C@@H](N1CCC(O)(c3ccc(F)cc3)CC1)[C@H]2O
not listed: [7]
inactive: all other assays above

C=C(C)C(=O)OCCC(F)(F)C(F)(F)C(F)(F)C(F)(F)C(F)(F)C(F)(F)F
not listed: [5]
inactive: all other assays above

O=c1n(CCO)c(=O)n(CCO)c(=O)n1CCO
not listed: [6] | [7]
inactive: all other assays above

OCCOCCN1CCN(C2=Nc3ccccc3Sc3ccccc32)CC1
inactive: [1] | [2] | [3] | [4] | [5] | [9] | [10] | [17] | [18] | [19] | [20]

c1ccc2c(c1)ccc1ncccc12
not listed: [5] | [6] | [7] | [10] | [15] | [16] | [18]
inactive: all other assays above

CCC(C)C1N=C(C)C(C)S1 (stereo not drawn)
not listed: [5] | [14] | [16] | [18]
inactive: all other assays above

C=CC(=O)OCC(CO)(COC(=O)C=C)COC(=O)C=C
active: [1] 4.87 µM and 12.2 µM | [7] 45.9 µM and 9.13 µM | [9] 16.3 µM and 10.2 µM | [18] 6.88 µM and 19.3 µM | [20] 54.6 µM and 21.7 µM
not listed: [5] | [6] | [8] | [10] | [15] | [16]
inactive: all other assays above

CN(C)c1ccc(C(=N)c2ccc(N(C)C)cc2)cc1
active: [1] 24 µM and 23.4 µM | [2] 29700 nM
not listed: [6] | [10] | [12] | [13] | [15] | [19]
inactive: all other assays above

CC(COCC(C)OC(=O)c1ccccc1)OC(=O)c1ccccc1 (stereo not drawn)
not listed: [5] | [6] | [7] | [9] | [10]
inactive: all other assays above

Cc1sccc1Br
not listed: [5] | [11] | [13] | [14]
inactive: all other assays above

CCN(CC)CCNC(=O)c1ccc(N)cc1
not listed: [5] | [6] | [10] | [11] | [12] | [13] | [14]
inactive: all other assays above

O=C(O)C[C@H](NC(=O)OCc1ccccc1)C(=O)O
not listed: [6] | [18]
inactive: all other assays above

O=S(=O)(O)c1ccccc1
not listed: [5] | [6] | [9] | [10]
inactive: all other assays above

NC(=O)Nc1ccccc1
not listed: [6] | [20]
inactive: all other assays above

CC(C)COC(=O)c1ccccc1O
not listed: [7] | [12] | [20]
inactive: all other assays above

N#Cc1cc(NC(=O)C(=O)O)c(Cl)c(NC(=O)C(=O)O)c1
not listed: [6] | [17] | [18] | [20]
inactive: all other assays above
